Source: PubChem BioAssay (Tox21)
Results filed as inconclusive are left out. Values without a mark were called inactive. Activity calls are given as the source filed them. Calls come from the whole dose curve; as a rule, active = well fitted activation curve with a large enough effect in the signal ratio in the repeat runs (not every such curve was filed as active); inconclusive = weak or mixed curves, or effect the other way; inactive = no such curve, though single readings can be large or run the other way; the % refers to the signal ratio.

target: Peroxisome proliferator-activated receptor gamma (Homo sapiens) (UniProt P37231); experiment: qHTS assay to identify small molecule agonists of the peroxisome proliferator-activated receptor gamma (PPARg) signaling pathway (AID 743094); settings: HEK293H PPARg-UAS-bla, beta-lactamase FRET ratio, 17 h; series mostly up to 57 µM; activation: at the top concentration
Source text: U.S. Tox21 Program National Center for Advancing Translational Sciences [NCATS] NIH Chemical Genomics Center [NCGC] U.S. Environmental Protection Agency [EPA] National Institutes of Environmental Health Sciences [NIEHS] National Toxicology Program [NTP] U.S. Food and Drug Administration [FDA] Tox21 Assay Overview: The peroxisome proliferator-activated receptors (PPARs) are lipid-activated transcription factors of the nuclear receptor superfamily with three distinct subtypes namely PPAR alpha, PPAR delta (also called PPAR beta) and PPAR gamma (PPARg). All these subtypes heterodimerize with Retinoid X receptor (RXR) and these heterodimers regulate transcription of various genes. PPAR-gamma receptor (glitazone receptor) is involved in the regulation of glucose and lipid metabolism. To identify the compounds that activate PPAR-gamma signaling, GeneBLAzer PPAR gamma UAS-bla HEK293H cell line (Invitrogen, Carlsbad, CA, USA) containing a beta-lactamase reporter gene under control of the control of an upstream activator sequence (UAS) stably integrated into HEK293H cells was used to screen Tox21 compound library.
Tox21 Assay Protocol Summary: PPARg-bla cells were dispensed at 3000 cells/6uL/well in 1536-well black wall/clear bottom plates using a Multidrop Combi (Thermo Fisher Scientific, Waltham, MA) dispenser. After the assay plates were incubated at 37C and 5% CO2 for 5 h, 23 nL of compounds dissolved in DMSO, positive controls or DMSO only was transferred to the assay plate by a Pintool station (Kalypsys, San Diego, CA). The assay plates were incubated at 37C for 17 h. After 1 uL of LiveBLAzerTM B/G FRET substrate was added using a Bioraptr Flying Reagent Dispenser (FRD) workstation (Beckman Coulter, Indianapolis, IN, USA), the plates were incubated at room temperature for 1 h, and fluorescence intensity was measured by an Envision plate reader (PerkinElmer, Shelton, CT).
% is set by controls: 0 for no effect and ±100 for the full control effect.

Peroxisome proliferator-activated receptor gamma (Homo sapiens), sequence (P37231 whole entry, looked up): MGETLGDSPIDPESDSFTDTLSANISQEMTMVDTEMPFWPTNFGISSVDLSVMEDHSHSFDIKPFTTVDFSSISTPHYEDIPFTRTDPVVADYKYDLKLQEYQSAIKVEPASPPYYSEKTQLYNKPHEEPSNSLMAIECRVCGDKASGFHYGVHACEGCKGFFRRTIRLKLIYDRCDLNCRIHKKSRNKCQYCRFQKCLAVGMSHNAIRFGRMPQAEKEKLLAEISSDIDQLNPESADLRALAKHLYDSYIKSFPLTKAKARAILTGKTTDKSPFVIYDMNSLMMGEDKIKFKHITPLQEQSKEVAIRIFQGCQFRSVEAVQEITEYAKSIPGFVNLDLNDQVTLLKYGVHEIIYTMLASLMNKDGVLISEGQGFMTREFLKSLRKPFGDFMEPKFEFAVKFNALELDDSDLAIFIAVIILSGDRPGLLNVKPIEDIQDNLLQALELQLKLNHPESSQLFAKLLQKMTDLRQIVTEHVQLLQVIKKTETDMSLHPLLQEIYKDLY

Row | Structure (SMILES) | activation | outcome
1 | c1ccc(CC2=NCCN2)cc1 | -2.97% [at 26.2 µM] | 
2 | CC(C)(C)c1nnc(NS(=O)(=O)c2ccccc2)s1 | -0.745% | 
3 | Cn1cc(S(C)=O)c(=O)c2ccc(F)cc21 (stereo not given) | -1.7% | 
4 | N[C@H]1CN(c2c(F)cc3c(=O)c(C(=O)O)cn(C4C[C@H]4F)c3c2Cl)CC12CC2 (stereo not given in full) | -0.0248% | 
5 | O=C[C@H](O)[C@@H](O)[C@H](O)[C@H](O)CO |  | inactive
6 | C[N+](C)(C)CCCCCC[N+](C)(C)C | 0.285% | 
7 | CC(C)NC(=O)NC(C)C | 6.61% | 
8 | O=S(O)CO |  | inactive
9 | CC(C)(C)c1ccc(O)c(O)c1 | -7.17% [at 78.9 µM] | 
10 | C/C=C(\C)C#N | 2.99% | 
11 | O=c1cc(-c2ccccc2)oc2ccccc12 |  | inactive
12 | CN(C)CCCSc1ccccc1NC(=O)/C=C/c1ccccc1 | -3.34% | 
13 | C1OCOCO1 | -3.9% [at 78.9 µM] | 
14 | CC1(C)C(O)C(C)(C)C1O (stereo not given) | -0.672% | 
15 | CCn1ccnc1CC1COc2ccccc2O1 (stereo not given) | -0.893% | 
16 | O=C(O)CCCc1ccccc1 | 1.64% | 
17 | COc1ccccc1OCC(O)CN1CCN(CC(=O)Nc2c(C)cccc2C)CC1 (stereo not given) | 2.37% | 
18 | ClC(Cl)(Br)Br | -0.153% | 
19 | N#Cc1ccc(C2CCCc3cncn32)cc1 (stereo not given) | 0.85% [at 26.2 µM] | 
20 | Cc1ccc(=O)n(-c2ccccc2)c1 | -4.16% | 

Row | Structure (SMILES) | activation | outcome
21 | C1CN(CCOCCN2CCOCC2)CCO1 | -3.73% | 
22 | Nc1ccccc1S(=O)(=O)O | -1.07% | 
23 | Cc1c(O)cccc1O | -5.69% [at 78.9 µM] | 
24 | O=[N+]([O-])c1ccc(F)cc1F | 0.0499% [at 78.9 µM] | 
25 | CCc1nccnc1CC | -0.226% [at 26.2 µM] | 
26 | CCN(CC)CCNC(=O)c1cc(S(C)(=O)=O)ccc1OC | 1.12% [at 26.2 µM] | 
27 | COC(C)(C)CCCC(C)CC=O (stereo not given) | 4.76% | 
28 | COC(=O)C1=C(C)NC(C)=C(C(=O)OC)C1c1ccccc1[N+](=O)[O-] | 0.374% | 
29 | C=C(C)C(=O)OCCCCCCCC(C)C | 1.27% [at 78.9 µM] | 
30 | COCCCOCCCOC | 0.226% | 
31 | N[C@@H](C(=O)N[C@@H]1C(=O)N2C(C(=O)O)=C(Cl)CS[C@H]12)c1ccccc1 | 0.453% | 
32 | CC/C=C\CCOC(C)=O | -3.7% | 
33 | C[C@](N)(Cc1ccc(O)cc1)C(=O)O | -0.782% | 
34 | Cc1c(NC(C)C)c(=O)n(-c2ccccc2)n1C | -0.808% | 
35 | CCCCCOC(=O)CCCCC | 3.24% | 
36 | CCCc1cc(C(N)=S)ccn1 | 0.0788% | 
37 | C[C@H]1C[C@@H](O)CC(C)(C)C1 | -0.517% | 
38 | CC(C)c1cc2c(cc1S(=O)(=O)O)[C@@]1(C)CCC[C@@](C)(C(=O)O)[C@@H]1CC2 | 2.59% | 
39 | CCOC(=O)C(=O)OCC | 2.72% | 
40 | CCOC(=O)c1ccc(C)cc1 | -3.36% | 
